Experimental data taken from publication PMC4336329 (PLoS ONE, 2015).
Hit rate of the full screen: of about 310,000 compounds, about 14,000 (4.5%) showed an effect of 50% or more. The effect is printed as a negative number. The list comes from a sample in which strong results are over-represented; it also holds similar structures and randomly drawn compounds.

molecular target: human ether-à-go-go-related gene (hERG) potassium channel (human, UniProt Q12809); assay: primary screen, population patch clamp on CHO cells stably expressing hERG; higher = less effect of the substance
Sequence (Q12809 whole entry, looked up): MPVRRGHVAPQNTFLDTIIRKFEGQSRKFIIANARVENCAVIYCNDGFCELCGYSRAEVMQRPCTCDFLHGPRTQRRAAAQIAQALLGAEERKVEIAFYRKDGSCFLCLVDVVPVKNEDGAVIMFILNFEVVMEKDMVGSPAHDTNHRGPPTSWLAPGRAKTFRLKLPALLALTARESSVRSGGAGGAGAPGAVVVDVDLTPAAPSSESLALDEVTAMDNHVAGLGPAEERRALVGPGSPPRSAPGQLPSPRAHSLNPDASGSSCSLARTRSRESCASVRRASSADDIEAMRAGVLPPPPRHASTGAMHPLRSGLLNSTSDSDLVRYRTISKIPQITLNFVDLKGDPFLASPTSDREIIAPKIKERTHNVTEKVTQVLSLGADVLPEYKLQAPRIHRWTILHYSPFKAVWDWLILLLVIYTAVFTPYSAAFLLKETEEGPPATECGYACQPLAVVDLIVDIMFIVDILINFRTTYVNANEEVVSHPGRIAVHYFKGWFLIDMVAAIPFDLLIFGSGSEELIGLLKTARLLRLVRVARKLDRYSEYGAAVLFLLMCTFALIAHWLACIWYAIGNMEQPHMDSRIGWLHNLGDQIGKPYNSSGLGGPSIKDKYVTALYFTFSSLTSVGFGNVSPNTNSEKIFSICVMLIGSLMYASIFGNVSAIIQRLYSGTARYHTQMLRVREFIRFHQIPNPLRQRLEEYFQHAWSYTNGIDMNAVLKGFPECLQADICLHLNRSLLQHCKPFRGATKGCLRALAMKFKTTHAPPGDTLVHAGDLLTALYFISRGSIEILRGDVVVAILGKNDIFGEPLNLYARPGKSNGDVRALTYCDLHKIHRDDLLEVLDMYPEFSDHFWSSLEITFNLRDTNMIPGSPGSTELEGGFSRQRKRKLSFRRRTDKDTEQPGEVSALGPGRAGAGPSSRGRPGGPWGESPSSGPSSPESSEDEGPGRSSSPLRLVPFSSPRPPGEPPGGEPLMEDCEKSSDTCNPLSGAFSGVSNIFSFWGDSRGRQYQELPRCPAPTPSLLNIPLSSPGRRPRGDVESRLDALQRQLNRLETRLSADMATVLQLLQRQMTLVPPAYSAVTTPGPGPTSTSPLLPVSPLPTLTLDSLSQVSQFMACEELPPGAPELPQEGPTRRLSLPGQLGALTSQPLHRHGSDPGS
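Note: peak tail current of the secondary pulse compared with the same well before compound.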

Compared with COc1ccc(CN2C(=O)NC3(CCCc4ccccc43)C2=O)cc1F (stereo not shown), O=C1Nc2cc(C(=O)NCC3CCCO3)ccc2S/C1=C/c1ccccc1F (stereo not shown) is higher in “hERG current change (%, negative = inhibition) at 10uM” value: -14.4% for the first, -4.84% for the second.

First: O=[N+]([O-])c1cc(S(=O)(=O)Nc2cccc(C(F)(F)F)c2)ccc1-n1nnc2ccccc21
Second: Cc1ccc(S(=O)(=O)Nc2cc(-c3ccccc3)nn2C)cc1Cl
The “hERG current change (%, negative = inhibition) at 10uM” value of the first is lower: 0.81% for the first, 12.2% for the second.

First: COc1ccc(S(=O)(=O)N2CCC(N3CCN(c4ccccc4)CC3)CC2)cc1
Second: COc1ccccc1N1CCN(S(=O)(=O)/C=C/c2ccccc2)CC1
The “hERG current change (%, negative = inhibition) at 10uM” value of the first is higher: -8.52% for the first, -11.3% for the second.

Going from C/C=C(\C)C(=O)NCCN1C2=NC[C@H](Cc3ccccc3)N2C[C@@H]1Cc1ccc(OC)cc1 to C/C=C(\C)C(=O)NCCN1C2=NC[C@@H](Cc3ccccc3)N2C[C@@H]1Cc1ccc(OC)cc1, the “hERG current change (%, negative = inhibition) at 10uM” value rises from -73.3% to -60.3%.

Going from C/C=C(\C)C(=O)NCCN1C2=NC[C@@H](Cc3ccccc3)N2C[C@H]1Cc1ccc(O)cc1 to C/C=C(\C)C(=O)NCCN1C2=NC[C@H](Cc3ccccc3)N2C[C@H]1Cc1ccc(O)cc1, the “hERG current change (%, negative = inhibition) at 10uM” value falls from 12.8% to 1.99%.

Compared with C/C=C(\C)C(=O)NCCN1C2=NC[C@H](C(C)C)N2C[C@@H]1Cc1ccc(OC)cc1, C/C=C(\C)C(=O)NCCN1C2=NC[C@H](C(C)C)N2C[C@H]1Cc1ccc(O)cc1 is higher in “hERG current change (%, negative = inhibition) at 10uM” value: -86.6% for the first, 23.1% for the second.

First: C/C=C(\C)C(=O)NCCN1C2=NC[C@H](C)N2C[C@@H]1Cc1ccc(OC)cc1
Second: C/C=C(\C)C(=O)NCCN1C2=NC[C@H](Cc3ccc(O)cc3)N2C[C@@H]1Cc1ccc(OC)cc1
The “hERG current change (%, negative = inhibition) at 10uM” value of the first is lower: -4.7% for the first, -2.89% for the second.

First: CC1(C)CC(=O)C2=C(C1)OC1=C(C(=O)CC(C)(C)C1)C2c1ccc(O)c([N+](=O)[O-])c1
Second: CC1(C)CC(NC(=O)COc2ccc3ccccc3c2)CC(C)(C)N1
The “hERG current change (%, negative = inhibition) at 10uM” value of the first is higher: 14% for the first, -12.6% for the second.

Compared with Cc1cc(O)c(C=Nc2ccc(N3CCOCC3)cc2)c(C)c1Cl, Cc1cccc(/C=C2/Sc3ccc(C(=O)NCCCN4CCOCC4)cc3NC2=O)c1 is lower in “hERG current change (%, negative = inhibition) at 10uM” value: 18.5% for the first, -25.3% for the second.

Going from O=C1CN(C(=O)COC(=O)C2CC(=O)N(Cc3ccco3)C2)c2ccccc2N1 (stereo not shown) to O=C1Nc2cc(C(=O)NCCCN3CCCC3)ccc2S/C1=C\c1ccccc1, the “hERG current change (%, negative = inhibition) at 10uM” value falls from -7.99% to -51.4%.

Compared with CSc1ccc(/C=C2\C(=N)N3N=C(CC(=O)N4CCOCC4)SC3=NC2=O)cc1, O=C1Nc2cc(C(=O)NCCCN3CCOCC3)ccc2S/C1=C/c1ccccc1F is lower in “hERG current change (%, negative = inhibition) at 10uM” value: 14.2% for the first, -29.8% for the second.

Compared with CC1CCN(C(=O)c2ccc3c(c2)NC(=O)/C(=C/c2ccccc2)S3)CC1, CN1CCN(C(=O)c2ccc3c(c2)NC(=O)/C(=C/c2ccccc2)S3)CC1 is lower in “hERG current change (%, negative = inhibition) at 10uM” value: 11% for the first, -16% for the second.

Compared with O=C1Nc2cc(C(=O)N3CCC(N4CCCCC4)CC3)ccc2S/C1=C\c1ccccc1, O=C1Nc2cc(C(=O)NCCN3CCCCCC3)ccc2S/C1=C\c1ccccc1 is higher in “hERG current change (%, negative = inhibition) at 10uM” value: -58.3% for the first, -43.9% for the second.

Compared with Cc1cccc(/C=C2/Sc3ccc(C(=O)NCCN4CCCC4)cc3NC2=O)c1, COc1cccc(/C=C2/Sc3ccc(C(=O)NCCN4CCCC4)cc3NC2=O)c1 is higher in “hERG current change (%, negative = inhibition) at 10uM” value: -54.7% for the first, -39.1% for the second.

First: CCN1CCCC1CNC(=O)c1ccc2c(c1)NC(=O)/C(=C\c1ccc(C)cc1)S2 (stereo not shown)
Second: CCC1CCCCN1CCCNC(=O)c1ccc(/C=C2/Sc3ccccc3NC2=O)cc1 (stereo not shown)
The “hERG current change (%, negative = inhibition) at 10uM” value of the first is higher: -42.4% for the first, -76.9% for the second.

Compared with COc1cccc(/C=C2/Sc3ccc(C(=O)NCCCN4CCCC4)cc3NC2=O)c1, COc1cccc(/C=C2/Sc3ccc(C(=O)NCCN4CCCCCC4)cc3NC2=O)c1 is higher in “hERG current change (%, negative = inhibition) at 10uM” value: -59.8% for the first, -47.3% for the second.

Going from CCN1CCN(CCCNC(=O)c2ccc3c(c2)NC(=O)/C(=C\c2cccc(C)c2)S3)CC1 to O=C1Nc2cc(C(=O)NCCCN3CCCC3)ccc2S/C1=C/c1ccccc1F, the “hERG current change (%, negative = inhibition) at 10uM” value falls from -38.6% to -69.5%.

First: CCC1CCCCN1CCCNC(=O)c1ccc2c(c1)NC(=O)CS2 (stereo not shown)
Second: O=C(NCCCN1CCCCC1)c1ccc2c(c1)NC(=O)c1ccccc1S2
The “hERG current change (%, negative = inhibition) at 10uM” value of the first is higher: 4.27% for the first, -13.7% for the second.

Compared with CC(C)(C)C(=O)O/N=C(\N)c1ccc([N+](=O)[O-])s1, CCC(=O)N/N=c1/sc2ccccc2n1C is lower in “hERG current change (%, negative = inhibition) at 10uM” value: 20.7% for the first, 13.9% for the second.

First: CSc1cccc(NC(=O)C2CCN(C(=O)c3ccccc3C)CC2)c1
Second: O=C(O)c1cccc2c1C(=O)c1ccccc1C2=O
The “hERG current change (%, negative = inhibition) at 10uM” value of the first is lower: -18.7% for the first, 19.7% for the second.

First: O=C1CC(c2ccc(F)cc2)Cc2nc(N3CCN(c4ccccc4)CC3)ncc21 (stereo not shown)
Second: Cc1ccc2nc3c(cc(C(=O)NC4CCS(=O)(=O)C4)n3Cc3ccccc3)c(=O)n2c1 (stereo not shown)
The “hERG current change (%, negative = inhibition) at 10uM” value of the first is lower: 1.48% for the first, 19.6% for the second.

Compared with O=C(O)c1ccc(/C=N/NC(=O)c2ccc3c(c2)OCCO3)cc1, Cc1ccc(NC(=O)CSc2ccc3nnc(CCNC(=O)c4ccccc4)n3n2)c(C)c1 is lower in “hERG current change (%, negative = inhibition) at 10uM” value: 16.1% for the first, -18% for the second.

Going from CCn1c(C2CCN(Cc3ccccc3)CC2)n[nH]c1=S to COc1ccccc1NC(=S)NCC1CCCO1 (stereo not shown), the “hERG current change (%, negative = inhibition) at 10uM” value rises from -17.3% to 8.94%.

First: Cc1ccc(C)c(NC2=NCCCS2)c1
Second: Cc1ccc2nc(SCC(=O)NC3CCCC3)nc(=O)n2c1
The “hERG current change (%, negative = inhibition) at 10uM” value of the first is higher: 1.48% for the first, -25.1% for the second.

First: Cc1ccc(NC(=O)CN(C)C(=O)COC(=O)COc2ccc(C#N)cc2)cc1
Second: S=C(NCCCc1ccccc1)Nc1ccc(Br)cc1
The “hERG current change (%, negative = inhibition) at 10uM” value of the first is lower: -24.2% for the first, 17.9% for the second.

Compared with CCCCCOC(=O)C1[C@H]2C(=O)N(Cc3cccs3)C[C@]23C=C[C@H]1O3 (stereo partly shown), Cc1ccc2nc(SCC(=O)NC3CCCCC3)nc(=O)n2c1 is lower in “hERG current change (%, negative = inhibition) at 10uM” value: 1.95% for the first, -14.5% for the second.

First: Cc1ccc2nc3nc(NCC4CCCO4)c(C(=O)NC4CCCC4)cc3c(=O)n2c1 (stereo not shown)
Second: Cc1ccc2nc3nc(NCC4CCCO4)c(C(=O)NC4CCCCC4)cc3c(=O)n2c1 (stereo not shown)
The “hERG current change (%, negative = inhibition) at 10uM” value of the first is higher: -75.6% for the first, -78.1% for the second.

With O=C(NC1CCCCCC1)c1ccc2nc3cc(Cl)ccc3c(=O)n2c1 the “hERG current change (%, negative = inhibition) at 10uM” value was 7.94%.
